Unmarked numbers belong to inactive results. How the calls were made is not given here.
Tested on: Aerobactin synthetase IucA (Klebsiella pneumoniae hvKP1)
Assay: Biochemical IucA enzyme inhibition primary screen of the Spectrum library (AID 1346200);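 further: 100% = wells without compound and 0% = wells lacking enzyme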
Settings: malachite green pyrophosphate, A620, at 8 µM, stronger effect = lower value

SMILES	activity remaining [%]
N=c1ccn2c(n1)O[C@@H]1[C@@H](O)[C@H](CO)O[C@@H]12	97.5
COC(=O)C(N)CS (configuration not stated)	122
O=C1c2cccc(O)c2C(=O)c2c(O)cccc21	93.6
C=CCCCCCCCCC(=O)O	111
Cn1cc[nH]c1=S	99.8
CC[C@]12CCCN3CCc4c(n(c5ccccc45)C(=O)C1)[C@@H]32	101
CC(C(=O)O)c1ccc(N2Cc3ccccc3C2=O)cc1 (configuration not stated)	103
NC(=O)c1ccccc1O	88.1
CCC(=O)OCC(=O)[C@@]1(OC(=O)CC)[C@@H](C)CC2C3CCC4=CC(=O)C=C[C@]4(C)C3(F)[C@@H](O)C[C@@]21C (some centres not stated)	125
CCOC(=O)OC(C)OC(=O)C1N2C(=O)C(NC(=O)[C@H](N)c3ccccc3)C2SC1(C)C (some centres not stated)	104
C/C(=C\CO)CC[C@H](C)CCC[C@H](C)CCCC(C)C	121
COc1ccccc1OCCNCC(O)COc1cccc2[nH]c3ccccc3c12 (configuration not stated)	120

— PubChem BioAssay
